Data from the supplement of paper PMC6555819.

Tested on: VDR:RXRa (NR concentration 270 nM, RXRa partner concentration 90 nM)
Test: PBM binding z-score (relative to random genomic background probes); higher = stronger binding; sequences stand for … in GC…GCGATTGACAGCGTAGAATGAAGG
Method: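 Protein-binding microarray (Agilent 4x180K custom design, double-stranded 60-nt probes: 5' GC cap, 34-nt variable region, 24-nt constant primer region; full probe sequence given). Purified or IVT nuclear receptor:RXRα heterodimers (3:1 NR:RXRα, mostly 270:90 nM) or homodimers were incubated for 1 h in PBS with 2% milk and no ligand, then detected with Alexa488 antibodies. Fluorescence from o1-orientation probes (~5 replicates averaged) was converted to z-scores against 500 random hg19 background probes. Variable regions are seed direct-repeat (DR0–DR5) sites, all their single-nucleotide variants and half-site ablations.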

With TCTCGGAGGACACGAAGGTCACAGCTTTCCAGAG as the sequence, how does the PBM binding z-score read?
The PBM binding z-score was 4.05.

With CGTCCGAGGTCAGCAGGTCAGTGAAAGCGACGTG as the sequence, how does the PBM binding z-score read?
Its PBM binding z-score is 4.86.

Which PBM binding z-score does the source give for CCGACTGGGGCAAAGGTTACCAGACTCAGTACGA here?
The PBM binding z-score was 1.64.

For CCTGCTGGGCCAAAGGTCATTGATTCCAATGCTC, which PBM binding z-score is on record?
The PBM binding z-score was 4.43.

For CCTAGCAGGCCAGTCTGGGTCACTCAAGGCTTGA, which PBM binding z-score is on record?
Its PBM binding z-score is 0.512.

How did the PBM binding z-score turn out when TCATATAGGTAAATCCTAGGTGAAAGTCCGATCT was run?
Its PBM binding z-score is 0.7.

How did the PBM binding z-score turn out when GATACAGGGTCAAGGCCAGAGCACGCGTATTGAT was run?
Its PBM binding z-score is 4.21.

Which PBM binding z-score does the source give for TCTTGTACATCAACAGGAGGTTAAGAAAGATCGA here?
Its PBM binding z-score is 0.977.

With CAAACTAGGTCACCCGAAGGTCAAAGTCCGCATG as the sequence, how does the PBM binding z-score read?
The PBM binding z-score was 5.75.

How did the PBM binding z-score turn out when CGAACTCGGTCATTGACAGGACAGTGAATAGTAA was run?
The PBM binding z-score was 0.452.

Which PBM binding z-score does the source give for ACTTGCAGGCCAAGGGTCACTCAAGATTAGTCCG here?
The PBM binding z-score was 3.05.

How did the PBM binding z-score turn out when TCTGCTAGGTGAGTTGGTCAGCTAACGAGCTGCC was run?
Its PBM binding z-score is -0.769.

Which PBM binding z-score does the source give for TAGCCTAGTTCATGGGCCAGTATACCACGCGAAC here?
The PBM binding z-score was 0.685.

How did the PBM binding z-score turn out when TCGTGTAGGTTAGTCGGGGCATTCAGCCAACATA was run?
The PBM binding z-score was 2.72.

ATCTGTAGGTAAAGTTCAGTGAAAGATCGATAGA was tested. Which PBM binding z-score did it give?
Its PBM binding z-score is 1.24.

For TCTATTAGTTGAAAGGCAACCGACGAGTCCGTTT, which PBM binding z-score is on record?
Its PBM binding z-score is 0.899.

Which PBM binding z-score does the source give for GATACAGGGTCAGCTAGATGCCAGAGTATGGAAA here?
The PBM binding z-score was 2.58.

For GGAATGAGGGCAAGTTGATAGCAGAGTTTGATGG, which PBM binding z-score is on record?
The PBM binding z-score was 1.18.

ATACCACGGTGATCGTGAGGTCGTTGATACTAAC was tested. Which PBM binding z-score did it give?
Its PBM binding z-score is 1.93.

Which PBM binding z-score does the source give for TCTCGGAGGACACGAAGGTCCGAGCTTTCCAGAG here?
The PBM binding z-score was 0.0624.

How did the PBM binding z-score turn out when GCTATTTGGTCAGTAAAAGGTCACACACCGGTCG was run?
The PBM binding z-score was 4.32.

With CGGACTAGGTCATTGACAGGACAGTGAATAGTAA as the sequence, how does the PBM binding z-score read?
Its PBM binding z-score is 2.

With CCTCGGAGGACAACAGGAGGTCAGAGCTGCCAGA as the sequence, how does the PBM binding z-score read?
Its PBM binding z-score is 2.

GGAACGAGGGCAAGTTGATACCAGAGTTTGATGG was tested. Which PBM binding z-score did it give?
Its PBM binding z-score is 1.1.

How did the PBM binding z-score turn out when GAAGACAGGTGAAACGCAGGTAACTCAGGGTGGC was run?
Its PBM binding z-score is -0.438.

GCTATCAGTTGAAAGGGCAACCGAATGATTCTCG was tested. Which PBM binding z-score did it give?
Its PBM binding z-score is 0.34.

How did the PBM binding z-score turn out when TGAATGAGGTTAAAGATCAGAGAACGTGGCGTCG was run?
The PBM binding z-score was 1.8.

TCGAGTAGGTTACCAATGGGTCATTCAGCTTTCT was tested. Which PBM binding z-score did it give?
The PBM binding z-score was 1.85.

For AGAATGAGGTTAAGCTCAGGGAAACAGAATACAT, which PBM binding z-score is on record?
The PBM binding z-score was 1.26.

How did the PBM binding z-score turn out when CCTACTGGGCCAAAAAGGTCATGGATGCCGATAA was run?
Its PBM binding z-score is 4.54.

CCCAGTAGGTTATGGGGCATTCAGGCAACGGTGA was tested. Which PBM binding z-score did it give?
The PBM binding z-score was 0.00537.

Which PBM binding z-score does the source give for AGAACGAGGGCACGTTGAGTTGATAGCAGAGTAG here?
The PBM binding z-score was 2.32.

With AGTCAAAGTTCACTAGCTAACGTAAGATTCAGCT as the sequence, how does the PBM binding z-score read?
Its PBM binding z-score is 3.66.

With TGAATGAGGTTATAAGATCAGGGGACGTTGCAAA as the sequence, how does the PBM binding z-score read?
The PBM binding z-score was 1.16.

CCGACTGGAGCATAAGGTTACCATAAGCCAGCCC was tested. Which PBM binding z-score did it give?
The PBM binding z-score was 0.0802.

TCTATTAGTTGAAGCGCAACCGACGAGTCCGTTT was tested. Which PBM binding z-score did it give?
The PBM binding z-score was 0.736.

For GCGACTGGGGCAAAGCAGGTTACCCTAAGGTTGG, which PBM binding z-score is on record?
Its PBM binding z-score is 0.0152.

For TCCGCTAGGTCAACGATGGTCAGCTAATCTGCTA, which PBM binding z-score is on record?
Its PBM binding z-score is 1.45.

How did the PBM binding z-score turn out when TATACAGGTTCAAAGGCCAGAGTACGAATGTCGA was run?
The PBM binding z-score was 3.76.

For ACTATTAGTTGACTGAGGGCAACCGATACGACGC, which PBM binding z-score is on record?
Its PBM binding z-score is 2.41.
